The text below walks through data of PubChem BioAssay (NCI).

Structures are written as SMILES. About 83,000 compounds went through this panel and 20% of them were active in at least one assay; those are over-represented in the sample as a whole.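 Plates (96-well) were seeded with cells, treated with compound at one concentration, and incubated for 48 hours before percent growth was determined.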 Values without a mark were called inactive. Calls of active or inactive are those of the source. How the source made its calls: active means growth percent below 10; inactive means the rest.

The assay deals with NCI/ADR-RES ovarian. Briefly: NCI-60 one-dose screen, 48 h (100 = growth as untreated, 0 = no growth, -100 = all killed). The note with it: 10 µM.
Take `COc1ccc(C2c3sc4ccc(C)cc4c3Oc3nc(N)nc(N)c32)cc1` (centres undefined): the growth is 85.1%. `Cc1cc(N=C2NC(=O)S/C2=C\c2ccc(F)cc2)n[nH]1`: the growth is 9.56% (active). To `Cn1cc(-c2nnc(N)nc2-c2c[nH]c3ccccc23)c2cc(Br)cnc21` belongs -5.86% (active); to `O=C(CC(=O)Nc1ccc(Oc2ncnc3scc(Nc4n[nH]c(=S)s4)c23)cc1)Nc1ccc(Cl)cc1`, 89.6%.

For `O=C1NC2C=CC=CC2/C1=C1/SC(=S)N(C2CC(=O)N(c3ccc(Br)cc3)C2=O)C1=O` (centres undefined), the growth is 95.6%. As for `CC1(C)CC(=O)C2=C(C1)N(Cc1ccc(C(=O)O)cc1)C1=C(C(=O)CC(C)(C)C1)C2c1ccc(Cl)cc1`, the growth is 95.3%. With `Cc1ccc2c(c1)C(=O)/C(=C/c1ccc([N+](=O)[O-])cc1)S2` the figure was 95.3%.

As to `O=C(Nc1ccc(OCc2ccc(Cl)cc2)cc1)Nc1ccc(Cl)c(C(F)(F)F)c1`, the growth is 1.08% (active). Regarding `Cn1cc(-c2nc(N)nnc2-c2c[nH]c3ccccc23)c2cc(Br)cnc21`, the growth is 3.11% (active). To `O=C(CSc1nc2ccccc2c(=O)n1-c1ccc(Cl)cc1)Nc1ccc(-c2nc3ccccc3[nH]2)cc1` belongs -3.44% (active); to `Cc1ccc2c(c1)C(=O)/C(=C/c1c[nH]c3ccccc13)S2`, 71.6%. `COc1cccc(O)c1/C=C1\SCc2cc3c(OC)cccc3[o+]c21`: the growth is 108%.

Consider `COc1cc(C2CC(c3ccc(Oc4ccc(Cl)cc4)cc3)=NN2c2nc(-c3ccc(Cl)cc3)c(C#N)c(N3CCOCC3)n2)cc(OC)c1OC` (centres undefined), for which the growth is 98.9%. To `O=C(Nc1ccc(OCC(=O)c2ccc(Cl)cc2)cc1)Nc1ccc(Cl)c(C(F)(F)F)c1` belongs 57.6%; to `Cc1ccc2sc3c(c2c1)Oc1nc[nH]c(=O)c1C3c1cccc(F)c1` (centres undefined), 100%; to `Cc1cc(N=C2NC(=O)/C(=C/c3cc(C(C)(C)C)c(O)c(C(C)(C)C)c3)S2)n[nH]1`, 5.91% (active). With `COc1ccc(C2c3sc4ccc(C)cc4c3Oc3nc[nH]c(=O)c32)cc1` (centres undefined) the figure was 65.4%; with `COc1cccc(C(=O)CSc2nc(-c3ccc(OCc4ccccc4)c(OC)c3)c(C#N)c(=O)[nH]2)c1`, 96.9%; with `Cc1ccc(COc2ccc(NC(=O)Nc3ccc(Cl)c(C(F)(F)F)c3)cc2)cc1`, 84.7%.

As for `CC(C)(C)c1cc(/C=C2\S/C(=N/c3ncn[nH]3)NC2=O)cc(C(C)(C)C)c1O`, the growth is 5.61% (active). With `Cn1cc(/C=C(/SS/C(=C/c2cn(C)c3cccc(C(=O)O)c23)C(=O)O)C(=O)O)c2c(C(=O)O)cccc21` the figure was 93.4%; with `COc1ccc(C(=O)COc2ccc(NC(=O)Nc3ccccc3)cc2)cc1`, 86.4%.

Consider `CCn1c(SCC(=O)Nc2ccc(-c3nc4ccccc4[nH]3)cc2)nc2ccccc2c1=O`, for which the growth is -42.6% (active). To `O=C(Nc1ccc(OCc2ccc(F)cc2)cc1)Nc1ccc(Cl)c(C(F)(F)F)c1` belongs 4.62% (active); to `O=C(CC(=O)Nc1ccc(Oc2ncnc3scc(Nc4n[nH]c(=S)s4)c23)cc1)Nc1ccc(Br)cc1`, 103%; to `COc1ccc(C(=O)COc2ccc(NC(=O)Nc3ccc(Cl)c(C(F)(F)F)c3)cc2)cc1`, 17.7%. With `O=C(Nc1ccc(Oc2ncnc3scc(Nc4n[nH]c(=S)s4)c23)cc1)C1(C(=O)Nc2cccc(C(F)(F)F)c2)CC1` the figure was 104%.

Consider `O=C1NC(=S)S/C1=C\c1cn(-c2ccccc2)nc1-c1ccc([N+](=O)[O-])cc1`, for which the growth is 13.6%.

Consider `O=C(CSc1nc2ccccc2c(=O)n1-c1ccc(Cl)cc1)Nc1ccc(-c2nc3ccc([N+](=O)[O-])cc3[nH]2)cc1`, for which the growth is 61.3%.
